From PubChem BioAssay (EPA / NIEHS)
Activity calls are given as the source filed them. The calls were made as follows: active = hit-call score of the fitted dose curve at least 0.9, where 1 is the maximum; inactive = score below 0.9.

Legend:
[1] = read-out: Collagen III, COL3A1 (gene 1281); experiment: BSK_hDFCGF_CollagenIII: BioMAP Diversity Plus: hDFCGF Assay for Collagen III Biomarker Activity (AID 2283056); conditions: primary human foreskin fibroblasts; actives raise or lower the signal
Summary of the method: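 Cells: human foreskin fibroblasts, primary. Dosing followed by 24 h incubation, then ELISA for collagen III. Both increases and decreases scored relative to DMSO.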

[2] = read-out: Epidermal growth factor receptor (EGFR), EGFR (gene 1956); experiment: BSK_hDFCGF_EGFR: BioMAP Diversity Plus: hDFCGF Assay for Epidermal growth factor receptor (EGFR) Biomarker Activity (AID 2283057); conditions: primary human foreskin fibroblasts; actives raise or lower the signal
Summary of the method: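 EGFR levels by ELISA in human dermal fibroblast cultures, 24 h post-treatment, fitted bidirectionally versus DMSO. Parallel wells stained with sulforhodamine B to detect overt cytotoxicity.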

[3] = BSK_hDFCGF_Proliferation: Cell Proliferation Assessment in the BioMAP Diversity Plus: hDFCGF Assay (AID 2283059); conditions: primary human foreskin fibroblasts;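 also: curves fitted for both rise and fall of signal versus DMSO baseline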
Summary of the method: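 Total protein read at 560 nm after 0.1% SRB staining of TCA-fixed human skin fibroblasts, […]. Activity is fitted in both directions relative to DMSO as baseline.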

[4] = read-out: Macrophage colony-stimulating factor (MCSF), CSF1 (gene 1435); experiment: BSK_hDFCGF_MCSF: BioMAP Diversity Plus: hDFCGF Assay for Macrophage colony-stimulating factor (MCSF) Biomarker Activity (AID 2283060); conditions: primary human foreskin fibroblasts; actives raise or lower the signal
Summary of the method: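 M-CSF levels, determined by ELISA, are taken at 24 h after dosing human skin fibroblasts. Responses in either direction are fitted with DMSO serving as the baseline.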

[5] = BSK_hDFCGF_SRB: Viability Assessment in the BioMAP Diversity Plus: hDFCGF Assay (AID 2283061); conditions: primary human foreskin fibroblasts;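 also: cells exposed to compound for 24 h before the read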
Summary of the method: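 Cells were dosed with test chemical, cultured 24 h, fixed with 10% TCA, then stained with 0.1% SRB and read at 560 nm. The fibroblasts were human foreskin primary cells, and DMSO served as baseline.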

[6] = read-out: TIMP metallopeptidase inhibitor 1 (TIMP1), TIMP1 (gene 7076); experiment: BSK_hDFCGF_TIMP1: BioMAP Diversity Plus: hDFCGF Assay for TIMP metallopeptidase inhibitor 1 (TIMP1) Biomarker Activity (AID 2283062); conditions: primary human foreskin fibroblasts; actives raise or lower the signal
Summary of the method: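 Fibroblasts from human foreskin are treated with test chemical and harvested at 24 h. TIMP-1 is quantified by ELISA, and gain or loss of signal is scored against DMSO.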

[7] = read-out: Monokine induced gamma interferon (MIG), CXCL9 (gene 4283); experiment: BSK_hDFCGF_MIG: BioMAP Diversity Plus: hDFCGF Assay for Monokine induced gamma interferon (MIG) Biomarker Activity (AID 2283063); conditions: primary human foreskin fibroblasts; actives raise or lower the signal
Summary of the method: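 MIG signal, determined by ELISA, reflects 24 h chemical exposure of human skin primary fibroblasts. DMSO serves as negative control and baseline.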

[8] = read-out: Matrix Metallopeptidase 1 (MMP1), MMP1 (gene 4312); experiment: BSK_hDFCGF_MMP1: BioMAP Diversity Plus: hDFCGF Assay for Matrix Metallopeptidase 1 (MMP1) Biomarker Activity (AID 2283064); conditions: primary human foreskin fibroblasts; actives raise or lower the signal
Summary of the method: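 Human foreskin fibroblasts exposed to chemical for 24 h; MMP1 detected by ELISA, with DMSO as baseline for bidirectional fitting.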

[9] = read-out: Vascular cell adhesion molecule 1 (VCAM1), VCAM1 (gene 7412); experiment: BSK_hDFCGF_VCAM1: BioMAP Diversity Plus: hDFCGF Assay for Vascular cell adhesion molecule 1 (VCAM1) Biomarker Activity (AID 2283065); conditions: primary human foreskin fibroblasts; actives raise or lower the signal;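 as to AC50: VCAM-1 protein level quantified by ELISA after 24 h chemical exposure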
Summary of the method: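 Cells are dosed, cultured for 24 h, then VCAM-1 is quantified by ELISA; signal increases and decreases are both fitted relative to DMSO.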

[10] = read-out: Plasminogen activator inhibitor-1 (PAI1), SERPINE1 (gene 5054); experiment: BSK_hDFCGF_PAI1: BioMAP Diversity Plus: hDFCGF Assay for Plasminogen activator inhibitor-1 (PAI1) Biomarker Activity (AID 2283066); conditions: primary human foreskin fibroblasts; actives raise or lower the signal
Summary of the method: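 PAI-1 levels in human dermal foreskin fibroblasts were quantified by ELISA 24 h after dosing, with gain or loss analysed against DMSO. Overt cytotoxicity was checked by sulforhodamine B total-protein staining in parallel cultures.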

[11] = read-out: Intercellular Adhesion Molecule 1 (ICAM1), ICAM1 (gene 3383); experiment: BSK_KF3CT_ICAM1: BioMAP Diversity Plus: KF3CT Assay for Intercellular Adhesion Molecule 1 (ICAM1) Biomarker Activity (AID 2283067); conditions: primary human keratinocytes with fibroblasts; actives raise or lower the signal
Summary of the method: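 Dose the keratinocyte/fibroblast co-culture, wait 24 h, measure ICAM-1 by ELISA, then fit increases or decreases against DMSO. Cytotoxicity is checked in parallel cultures by SRB total-protein staining.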

[12] = read-out: Interferon-gamma inducible Protein 10 (IP10), CXCL10 (gene 3627); experiment: BSK_KF3CT_IP10: BioMAP Diversity Plus: KF3CT Assay for Interferon-gamma inducible Protein 10 (IP10) Biomarker Activity (AID 2283068); conditions: primary human keratinocytes with fibroblasts; actives raise or lower the signal
Summary of the method: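 Human keratinocyte plus foreskin fibroblast primary co-culture exposed to test chemical for 24 h; IP-10 measured by ELISA. Concentration-response fitted bidirectionally against DMSO control as baseline.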

[13] = BSK_KF3CT_SRB: Viability Assessment in the BioMAP Diversity Plus: KF3CT Assay (AID 2283069); conditions: primary human keratinocytes with fibroblasts;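 also: fitted for both signal gain and loss against DMSO baseline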
Summary of the method: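 Overt cytotoxicity is assessed as total protein by sulforhodamine B staining in parallel human skin co-cultures at 24 h after dosing. DMSO serves as negative control and baseline.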

[14] = read-out: Interleukin-1 alpha (IL1a), IL1A (gene 3552); experiment: BSK_KF3CT_IL1a: BioMAP Diversity Plus: KF3CT Assay for Interleukin-1 alpha (IL1a) Biomarker Activity (AID 2283070); conditions: primary human keratinocytes with fibroblasts; actives raise or lower the signal
Summary of the method: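 Readout is IL-1a level by ELISA, compared bidirectionally with DMSO as baseline. Cells: human keratinocytes co-cultured with foreskin fibroblasts, harvested 24 h post-dose.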

[15] = read-out: TIMP metallopeptidase inhibitor 2 (TIMP2), TIMP2 (gene 7077); experiment: BSK_KF3CT_TIMP2: BioMAP Diversity Plus: KF3CT Assay for TIMP metallopeptidase inhibitor 2 (TIMP2) Biomarker Activity (AID 2283071); conditions: primary human keratinocytes with fibroblasts; actives raise or lower the signal
Summary of the method: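 TIMP-2 measured by ELISA at 24 h in human keratinocyte/fibroblast primary co-cultures exposed to chemicals. Both increases and decreases were fitted against DMSO. Parallel cultures were stained with SRB for total protein as an overt-cytotoxicity check.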

[16] = read-out: Matrix Metallopeptidase 9 (MMP9), MMP9 (gene 4318); experiment: BSK_KF3CT_MMP9: BioMAP Diversity Plus: KF3CT Assay for Matrix Metallopeptidase 9 (MMP9) Biomarker Activity (AID 2283074); conditions: primary human keratinocytes with fibroblasts; actives raise or lower the signal;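 as to AC50: MMP9 protein level quantified by ELISA in the co-culture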
Summary of the method: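 Values come from bidirectional fitting relative to DMSO of MMP-9 levels, which were measured by ELISA. Measurements were taken 24 h after chemical dosing of a keratinocyte and foreskin fibroblast co-culture.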

[17] = read-out: CD40, CD40 (gene 958); experiment: BSK_LPS_CD40: BioMAP Diversity Plus: LPS Assay for CD40 Biomarker Activity (AID 2283076); conditions: primary human HUVEC with PBMC; actives raise or lower the signal
Summary of the method: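 CD40 signal, measured by ELISA, is fitted in both directions relative to DMSO vehicle. The system is an LPS-driven human vascular primary co-culture of endothelial cells and PBMC, sampled 24 h after compound addition.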

[18] = read-out: E-selectin (Homo sapiens) (UniProt P16581); experiment: BSK_LPS_Eselectin: BioMAP Diversity Plus: LPS Assay for Eselectin Biomarker Activity (AID 2283077); conditions: primary human HUVEC with PBMC; actives raise or lower the signal
Summary of the method: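 Signal of E-selectin, detected by ELISA, served as the endpoint; cells were umbilical vein endothelium with PBMC, read 24 h after treatment. DMSO defined baseline, and both increases and decreases were fitted.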

[19] = read-out: Interleukin-8 (IL8), CXCL8 (gene 3576); experiment: BSK_LPS_IL8: BioMAP Diversity Plus: LPS Assay for Interleukin-8 (IL8) Biomarker Activity (AID 2283078); conditions: primary human HUVEC with PBMC; actives raise or lower the signal
Summary of the method: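 Endothelial cells and PBMC from human donors are co-cultured, treated with chemicals and LPS, then assayed for IL-8 by ELISA after 24 h. Parallel SRB staining (0.1% SRB after 10% TCA fixation, 560 nm) flags cytotoxicity.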

[20] = read-out: Transforming growth factor beta 1 (TGFb1), TGFB1 (gene 7040); experiment: BSK_KF3CT_TGFb1: BioMAP Diversity Plus: KF3CT Assay for Transforming growth factor beta 1 (TGFb1) Biomarker Activity (AID 2283072); conditions: primary human keratinocytes with fibroblasts; actives raise or lower the signal
Summary of the method: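 ELISA quantifies TGF-b1 at 24 h post-dose in a primary human skin co-culture of keratinocytes and fibroblasts, with gain or loss judged against DMSO. Parallel SRB total-protein staining flags overt cytotoxicity.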

Measured: AC50

Chain of E-selectin (Homo sapiens) (P16581 whole entry, looked up): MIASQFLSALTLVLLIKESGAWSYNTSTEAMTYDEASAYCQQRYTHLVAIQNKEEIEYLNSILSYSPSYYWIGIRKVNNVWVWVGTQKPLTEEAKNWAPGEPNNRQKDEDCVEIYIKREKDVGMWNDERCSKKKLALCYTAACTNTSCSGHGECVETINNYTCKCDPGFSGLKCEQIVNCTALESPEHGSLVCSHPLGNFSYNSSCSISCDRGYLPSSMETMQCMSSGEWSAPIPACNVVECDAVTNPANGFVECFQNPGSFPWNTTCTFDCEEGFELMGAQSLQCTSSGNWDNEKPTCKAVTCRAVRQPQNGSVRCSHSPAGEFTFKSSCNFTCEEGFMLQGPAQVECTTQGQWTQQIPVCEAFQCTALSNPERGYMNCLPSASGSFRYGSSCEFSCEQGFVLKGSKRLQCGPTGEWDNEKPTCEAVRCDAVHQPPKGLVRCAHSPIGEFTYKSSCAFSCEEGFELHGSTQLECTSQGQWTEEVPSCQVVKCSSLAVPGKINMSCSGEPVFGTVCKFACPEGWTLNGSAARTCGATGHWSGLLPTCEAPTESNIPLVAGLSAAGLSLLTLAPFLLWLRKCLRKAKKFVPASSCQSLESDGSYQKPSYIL

C=CCOCC(O)CCl (configuration not stated)
not listed: [20]
inactive: all other assays above

N#[N+]c1ccc2c(S(=O)(=O)[O-])cccc2c1O
inactive: all assays above

CCCCNc1ccc(NCCCC)c2c1C(=O)c1ccccc1C2=O
active: [1] 3.46 µM
inactive: all other assays above

CCCCC(CC)COCC1CO1 (configuration not stated)
not listed: [20]
inactive: all other assays above

O=Nc1ccc(O)cc1
inactive: all assays above

C#CC1(O)CC[C@H]2[C@@H]3CCC4=CCCC[C@@H]4[C@H]3CC[C@@]21C (some centres not stated)
active: [1] 34.4 µM | [2] 20 µM | [3] 15.1 µM | [4] 30 µM | [5] 35.2 µM | [6] 33 µM | [7] 35 µM | [8] 37.5 µM | [9] 37.5 µM | [10] 36.7 µM | [11] 13.6 µM | [12] 34 µM | [13] 30.6 µM | [14] 31.7 µM | [15] 20 µM | [20] 25.4 µM | [16] 31.9 µM | [17] 20 µM | [18] 30.3 µM | [19] 35 µM

c1ccc2c(c1)ccc1ncccc12
active: [3] 20 µM | [14] 8.26 µM | [16] 20 µM | [17] 20 µM
inactive: all other assays above

O=C(Nc1ccccc1SSc1ccccc1NC(=O)c1ccccc1)c1ccccc1
active: [17] 4.75 µM | [19] 5.19 µM
inactive: all other assays above

O=C1CCCN1CCO
not listed: [20]
inactive: all other assays above
